According to PubChem BioAssay (NCI):
The panel holds about 83,000 compounds, 20% with a hit somewhere; the sample as a whole holds those more often.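 Percent growth is the endpoint: 0 to 100 indicates growth inhibition (40 means 60% inhibition), 0 means no net growth, and negative values indicate cell death.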 Calls of active or inactive are those of the source. How the source made its calls: active means growth percent below 10; inactive means the rest.

Assays:
Assay in all cases: NCI-60 one-dose screen, 48 h (100 = growth as untreated, 0 = no growth, -100 = all killed)
Conditions in all cases: 10 µM unless noted
NCI-H23 lung = system: NCI-H23 lung
NCI-H226 lung = system: NCI-H226 lung
NCI-H322M lung = system: NCI-H322M lung
HOP-62 NSCLC = system: HOP-62 NSCLC
NCI-H460 lung = system: NCI-H460 lung
HOP-92 NSCLC = system: HOP-92 NSCLC
NCI-H522 lung = system: NCI-H522 lung
A549/ATCC NSCLC = system: A549/ATCC NSCLC
786-0 renal = system: 786-0 renal
COLO 205 colon = system: COLO 205 colon

Measured: growth

N#C/C(=C\c1ccc(-c2cccc(C(F)(F)F)c2)o1)c1ccccc1
inactive: NCI-H23 lung 79.7% | NCI-H226 lung 77.4% | NCI-H322M lung 86% | HOP-62 NSCLC 88.1% | NCI-H460 lung 97.1% | HOP-92 NSCLC 87.5% | NCI-H522 lung 84.6% | A549/ATCC NSCLC 94.3% | 786-0 renal 99.9% | COLO 205 colon 101%

Cc1ccc(CNc2c3ccccc3nc3ccccc23)cc1
inactive: NCI-H23 lung 29.3% | NCI-H226 lung 41.5% | NCI-H322M lung 39.7% | HOP-62 NSCLC 43.7% | NCI-H522 lung 49% | A549/ATCC NSCLC 26.1% | 786-0 renal 25.4%
active: NCI-H460 lung 8.75% | HOP-92 NSCLC 3.24% | COLO 205 colon 0.281%

CC(=O)c1ccc(Nc2nccc(-c3ccc4ccccc4c3)n2)cc1
inactive: NCI-H23 lung 94.4% | NCI-H226 lung 57.1% | NCI-H322M lung 97.8% | HOP-62 NSCLC 102% | NCI-H460 lung 98.4% | HOP-92 NSCLC 97.5% | NCI-H522 lung 45.6% | A549/ATCC NSCLC 89.1% | 786-0 renal 96.9% | COLO 205 colon 105%

COc1ccc2c(c1)c(-c1nc(-c3c[nH]c4ncccc34)cs1)cn2CCO
inactive: NCI-H23 lung 62.5% | NCI-H226 lung 36.5% | NCI-H322M lung 47.6% | HOP-62 NSCLC 53.7% | NCI-H460 lung 46.3% | HOP-92 NSCLC 48.6% | NCI-H522 lung 36.8% | A549/ATCC NSCLC 66.9% | 786-0 renal 59.5% | COLO 205 colon 56.9%

CN1C(=O)/C(=C2\SC(=Nc3ccccc3)N(Nc3ccccc3)C2=O)c2ccccc21
inactive: NCI-H23 lung 94.1% | NCI-H226 lung 93.8% | NCI-H322M lung 95.4% | HOP-62 NSCLC 88.1% | NCI-H460 lung 101% | HOP-92 NSCLC 100% | NCI-H522 lung 94.5% | A549/ATCC NSCLC 98.6% | 786-0 renal 107% | COLO 205 colon 112%

N#Cc1ccc(O)c(C2=NCC(Cc3ccccc3)O2)c1 (stereo not given)
inactive: NCI-H23 lung 54.5% | NCI-H226 lung 65.9% | NCI-H322M lung 59.9% | HOP-62 NSCLC 24.1% | NCI-H460 lung 23.5% | HOP-92 NSCLC 65% | A549/ATCC NSCLC 35.8% | 786-0 renal 38.7% | COLO 205 colon 60.7%
active: NCI-H522 lung -17.5%

COc1cc(C(=O)n2nc(N3CCOCC3)c3cc(-n4cccc4)ccc32)cc(OC)c1OC
inactive: NCI-H23 lung 76.5% | NCI-H226 lung 69.3% | NCI-H322M lung 88.3% | HOP-62 NSCLC 92.4% | NCI-H460 lung 75.7% | HOP-92 NSCLC 14.4% | NCI-H522 lung 74.4% | A549/ATCC NSCLC 72.6% | 786-0 renal 17.4% | COLO 205 colon 56.6%

CNC1=C([N+](=O)[O-])C(c2ccc(OC)cc2)C(C#N)=C(c2cccs2)O1 (stereo not given)
inactive: NCI-H23 lung 103% | NCI-H226 lung 99.8% | NCI-H322M lung 103% | HOP-62 NSCLC 99.6% | NCI-H460 lung 109% | HOP-92 NSCLC 125% | NCI-H522 lung 102% | A549/ATCC NSCLC 102% | 786-0 renal 110% | COLO 205 colon 111%

O=C1/C(=C/c2ccc(O)c(O)c2)COc2ccc(-c3ccccc3)cc21
inactive: NCI-H23 lung 35.8% | NCI-H226 lung 36.2% | NCI-H322M lung 54.8% | HOP-62 NSCLC 77.5% | NCI-H460 lung 13.7% | A549/ATCC NSCLC 31.8% | 786-0 renal 24.8%
active: HOP-92 NSCLC 1.73% | NCI-H522 lung -67.2% | COLO 205 colon 5.4%

COc1ccc(-c2n[nH]c(=O)c3nc(NC(=S)Nc4ccc(Oc5ccccc5)cc4)sc23)cc1
inactive: NCI-H23 lung 99.7% | NCI-H226 lung 95.5% | NCI-H322M lung 101% | HOP-62 NSCLC 91% | NCI-H460 lung 101% | HOP-92 NSCLC 90.1% | NCI-H522 lung 68.9% | A549/ATCC NSCLC 86.7% | 786-0 renal 102% | COLO 205 colon 113%

O=C1c2ccccc2C(=O)C1c1ccc(Br)cc1
inactive: NCI-H23 lung 81.6% | NCI-H226 lung 103% | NCI-H322M lung 122% | HOP-62 NSCLC 115% | NCI-H460 lung 102% | HOP-92 NSCLC 75.1% | NCI-H522 lung 96.9% | A549/ATCC NSCLC 108% | 786-0 renal 93.9% | COLO 205 colon 113%

O=C(Nc1ccccc1O)c1ccc(CNC(=O)c2ccsc2Nc2ccnc(C(F)(F)F)c2)cc1
active: HOP-92 NSCLC -2.27% | NCI-H522 lung -24%
inactive: NCI-H23 lung 13.5% | NCI-H226 lung 38.3% | NCI-H322M lung 46.1% | HOP-62 NSCLC 47.6% | NCI-H460 lung 26% | A549/ATCC NSCLC 27.6% | 786-0 renal 42.8% | COLO 205 colon 47.3%

Cc1cccc(-c2nc(Nc3ccc4ncsc4c3)c3ccccc3n2)n1
inactive: NCI-H23 lung 57.8% | NCI-H226 lung 84.9% | NCI-H322M lung 93.5% | HOP-62 NSCLC 80.2% | NCI-H460 lung 36.1% | HOP-92 NSCLC 110% | NCI-H522 lung 56% | A549/ATCC NSCLC 34.5% | 786-0 renal 87.7% | COLO 205 colon 12.8%

CC1(C)NCCC[C@]2(C)[C@H]3CC[C@H]4[C@H]5[C@H](C(=O)/C=C/c6cccnc6)CCC[C@]5(CO)CC[C@@]4(C)[C@]3(C)CC[C@@H]12
inactive: NCI-H23 lung 77.6% | NCI-H226 lung 96.2% | NCI-H322M lung 85.5% | HOP-62 NSCLC 97.3% | NCI-H460 lung 10.9% | HOP-92 NSCLC 48.1% | NCI-H522 lung 88% | A549/ATCC NSCLC 67% | 786-0 renal 83.8%
active: COLO 205 colon -72.9%

O=C(O)c1ccc(-c2ccc(/C=N/Nc3nc(Nc4ccccc4)nc(N4CCCCC4)n3)o2)cc1
inactive: NCI-H23 lung 62.2% | NCI-H226 lung 92.4% | NCI-H322M lung 55.1% | HOP-62 NSCLC 85% | NCI-H460 lung 52.8% | HOP-92 NSCLC 35.1% | NCI-H522 lung 43% | A549/ATCC NSCLC 63.5% | 786-0 renal 61.5% | COLO 205 colon 83.2%

N#Cc1cccc(C2C3=C(COC3=O)N(CCO)c3cc4c(cc32)CCC4)c1 (stereo not given)
active: NCI-H460 lung 3.78% | NCI-H522 lung -3.91% | COLO 205 colon -26.1%
inactive: NCI-H23 lung 23.3% | NCI-H226 lung 28.4% | NCI-H322M lung 34.2% | HOP-62 NSCLC 26.3% | HOP-92 NSCLC 43% | A549/ATCC NSCLC 12.3% | 786-0 renal 24%

Cc1cccc(N2CCC(=O)NC2=S)c1
inactive: NCI-H23 lung 98.5% | NCI-H226 lung 97.3% | NCI-H322M lung 101% | HOP-62 NSCLC 110% | NCI-H460 lung 104% | HOP-92 NSCLC 105% | NCI-H522 lung 97% | A549/ATCC NSCLC 99.1% | 786-0 renal 103% | COLO 205 colon 119%

COc1ccc(C(=O)/C=C/c2ccc(Cl)cc2)cc1S(=O)(=O)Nc1c(N)nc(SC)[nH]c1=O
inactive: NCI-H23 lung 84.1% | NCI-H226 lung 83.2% | NCI-H322M lung 27.7% | HOP-62 NSCLC 32.6% | NCI-H460 lung 84% | HOP-92 NSCLC 73.7% | NCI-H522 lung 59.7% | A549/ATCC NSCLC 31.4% | 786-0 renal 31% | COLO 205 colon 49.8%

Nc1c(C(=O)Nc2cccc(Cl)c2)sc2nc3c(cc12)CCCC3
inactive: NCI-H23 lung 103% | NCI-H226 lung 83.6% | NCI-H322M lung 108% | HOP-62 NSCLC 91.8% | NCI-H460 lung 100% | HOP-92 NSCLC 82.7% | NCI-H522 lung 80.3% | A549/ATCC NSCLC 81.7% | 786-0 renal 89% | COLO 205 colon 92.2%

CN(Cc1cnc2nc(N)nc(N)c2n1)c1ccc(C(=O)NC(CCC(=O)O)C(=O)O)cc1Br (stereo not given)
inactive: NCI-H23 lung 31.3% | NCI-H226 lung 48.4% | NCI-H322M lung 69.6% | HOP-62 NSCLC 33.5% | NCI-H460 lung 16.7% | HOP-92 NSCLC 59.6% | NCI-H522 lung 43.8% | A549/ATCC NSCLC 26% | 786-0 renal 15.8% | COLO 205 colon 36.3%

Nn1c(=O)c(=O)[nH]c2c(cnn2-c2ccccc2)c1=O
inactive: NCI-H23 lung 108% | NCI-H226 lung 94.2% | NCI-H322M lung 108% | HOP-62 NSCLC 86.2% | NCI-H460 lung 117% | HOP-92 NSCLC 106% | NCI-H522 lung 96.2% | A549/ATCC NSCLC 101% | 786-0 renal 103% | COLO 205 colon 121%

COc1ccc(N2CCN(C(=O)c3sc4nc(C)c(Br)c(C)c4c3N)CC2)cc1
inactive: NCI-H23 lung 99.4% | NCI-H226 lung 74.2% | NCI-H322M lung 88% | HOP-62 NSCLC 80% | NCI-H460 lung 105% | HOP-92 NSCLC 88.9% | NCI-H522 lung 89.2% | A549/ATCC NSCLC 91.1% | 786-0 renal 99.7% | COLO 205 colon 107%
